High-throughput results from PubChem BioAssay.
D2 PAM-1 – positively modulates the human D2 dopamine receptor allosterically; P14416; HEK293 T-REx D2, calcium flux, EC20 dopamine potentiation; potentiation, % at 10 µM; 340,000 tested, 0.34% active;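 active = potentiation over 3 SD above the plate norm, cut at about 30% in these data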; note: 0% is about no effect
Target sequence (P14416 whole entry, looked up): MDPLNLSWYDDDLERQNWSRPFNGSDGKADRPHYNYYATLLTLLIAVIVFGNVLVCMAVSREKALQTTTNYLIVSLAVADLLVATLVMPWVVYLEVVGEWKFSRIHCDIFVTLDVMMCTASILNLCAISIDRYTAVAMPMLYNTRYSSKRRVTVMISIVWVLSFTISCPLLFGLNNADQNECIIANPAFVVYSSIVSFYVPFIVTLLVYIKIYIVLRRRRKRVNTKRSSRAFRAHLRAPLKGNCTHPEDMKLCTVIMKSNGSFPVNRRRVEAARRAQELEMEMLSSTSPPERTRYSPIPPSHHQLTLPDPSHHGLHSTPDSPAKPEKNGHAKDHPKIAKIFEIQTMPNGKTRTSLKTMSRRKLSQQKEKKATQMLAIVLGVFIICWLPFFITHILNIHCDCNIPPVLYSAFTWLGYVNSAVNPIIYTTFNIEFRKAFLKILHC
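Potentiation of an EC20 dopamine calcium response is measured in a force-coupled, tetracycline-inducible Hek293 Trex D2 line. Compound-only kinetic reads over 180 s flag agonists before dopamine addition.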
D2 ag-1 – agonists of human D2 dopamine receptor (beta-arrestin); P14416; activation, % (no concentration beside the values); 360,000 tested, 0.084% active; AID 624465; DiscoveRx PathHunter D2 beta-arrestin, luminescence, 90 min; 100% = 57 uM dopamine signal; in the data active = activation above about 40%; inconclusive = between about 15% and that limit
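Agonist mode: compounds alone added to overnight-plated D2 PathHunter cells for 90 min at 37 C, with 57 uM final dopamine (EC100) defining full response. Beta-arrestin recruitment detected by chemiluminescent reagent, read after 1 h at ambient temperature.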
D2 PAM-2 – positive allosteric modulators of human D2 dopamine receptor; P14416; DiscoveRx D2 beta-arrestin cells, luminescence, 90 min; 100% = 57 uM dopamine signal; potentiation, % (concentration not given with the values); 360,000 tested, 0.23% active; AID 624464; in the data active = potentiation above about 50%; inconclusive = mostly about 30% to 49%
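PathHunter beta-arrestin assay in DiscoveRx D2 cells. Compounds were added with an EC20 of dopamine (50 nM final) for 90 min at 37 deg C. Luminescence was read 1 h after detection reagent, with 57 uM dopamine as the EC100 control.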
D2 ag-2 – D2 dopamine receptor (human) agonism | activation, % at 2 µM | HEK293 T-REx D2 cells, calcium flux agonist mode | 340,000 tested, 0.53% active | AID 485358;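 active = activation over 3 SD above normal in the single-dose calcium agonist read, cut at about 30% in these data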; note: 0% is about no effect
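HEK293 Trex D2 cells, tetracycline-induced, o/n 30 C 5% CO2; no-wash Ca dye, RT 30–90 min; 10-cycle baseline, 23 nl cpd added, kinetic Ca read 180 s; agonist hits = positive Ca response.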
D2 antagonist – D2 dopamine receptor (human) antagonism; 340,000 tested, 2% active; HEK293 TREx D2 cells, calcium flux, dopamine EC80; P14416; inhibition, % at 10 µM; in the data active = inhibition above about 30%; inactive = below that, where a call was filed; note: 0% is about no effect
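Tetracycline-induced HEK293 T-REx cells expressing D2 force-coupled to calcium signalling were dye-loaded, exposed to compound for 180 s, then challenged with an EC80 of dopamine; calcium flux was followed kinetically for a further 180 s.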
D3 ag – activates human D3 dopamine receptor beta-arrestin recruitment | DiscoveRx D3 beta-arrestin cells, luminescence, 90 min | 2,300 tested, 4% active | AID 720506 | shares compounds with D2 ag-2 | Potency, µM (doses to about 76.9 µM), for inactives: at the highest dose activation, hits mostly activators;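 note: potency is the fitted concentration of half-maximal effect; 100% = dopamine control response; nearly all actives have a fitted effect of over 70% in size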
D2 ag-3 – D2 receptor agonism, beta-arrestin counterscreen; AID 720507; 2,300 tested, 5.9% active; Potency, µM (series often up to 76.9 µM), inactives show at the highest dose activation, hits mostly activators; DiscoveRx PathHunter D2 beta-arrestin, luminescence, 90 min; response scale: percent relative to full dopamine signal; shares compounds with D2 ag-2; note: potency is the fitted concentration of half-maximal effect; % of control where 0% means no effect; nearly all actives have a fitted effect of over 70% in size
* marks the source's active call; other numbers are inactive results. This is a sample that favours compounds with a hit; in the whole collection about 2.4% have one here. Unless noted, calls come from the whole dose curve; as a rule, active = well fitted activation curve with a large enough effect; inconclusive = small, poorly fitted or top-dose-only effect; inactive = flat fitted curve, though single readings scatter.

`CN(CCOc1ccccc1Cl)Cc1ccccc1` gave D2 PAM-1 -28, D2 ag-1 2, D2 PAM-2 -3, D2 ag-2 25, D2 antagonist 85*, D3 ag inconclusive and D2 ag-3 -3%.
`CCOC(=O)NC1(C(F)(F)F)NC(=O)N(c2ccc(C)c(C)c2)C1=O` (stereo unspecified) gave D2 PAM-1 -11 and D2 ag-2 0.
O=C(c1cc2ccccc2oc1=O)N1CCN(Cc2ccc3c(c2)OCO3)CC1 was read as D2 PAM-1 -8, D2 ag-1 0, D2 PAM-2 -19, D2 ag-2 0 and D2 antagonist 1.
c1ccc(-c2ccccc2OCCCN2CCOCC2)cc1 was read as D2 PAM-1 13, D2 ag-1 -1, D2 PAM-2 -15, D2 ag-2 0 and D2 antagonist 10.
For Cc1ccc(CNC(=O)c2nn(C)c(C)c2[N+](=O)[O-])cc1 the results were D2 PAM-1 -8, D2 ag-1 -5, D2 PAM-2 -13, D2 ag-2 0 and D2 antagonist 17.
O=C(c1ccc2c(c1)OCO2)N1CCCC(c2ccccc2)C1 (stereo unspecified) was read as D2 PAM-1 -4, D2 ag-1 2, D2 PAM-2 -7, D2 ag-2 23, D2 antagonist 55*, D3 ag 23% and D2 ag-3 26%.
`CCCN1C(=O)c2[nH]nc(-c3ccccc3O)c2C1c1ccc(OCc2ccccc2)c(OCC)c1` (stereo unspecified) gave D2 PAM-1 6 and D2 ag-2 -1.
Screening CCCC(c1nnnn1Cc1ccc(F)cc1)N1CCN(C2CCCCC2)CC1 (stereo unspecified) returned D2 PAM-1 3, D2 ag-1 -1, D2 PAM-2 -21, D2 ag-2 -1 and D2 antagonist -12.
COc1cc(OC)cc(C(=O)NC(C(=O)NCc2ccccn2)C(C)C)c1 (stereo unspecified) was read as D2 PAM-1 7, D2 ag-1 -3, D2 PAM-2 -8, D2 ag-2 1 and D2 antagonist -4.
`CC(C)N1CCc2c(sc(NC(=O)CCc3ccccc3)c2C(N)=O)C1` gave D2 PAM-1 25, D2 ag-1 -1, D2 PAM-2 -4, D2 ag-2 -1 and D2 antagonist 10.
For O=C(NCCN1CCN(c2ccccc2)CC1)c1cccc(Cl)c1 the results were D2 PAM-1 -26, D2 ag-1 -2, D2 PAM-2 -6, D2 ag-2 46*, D2 antagonist 70*, D3 ag inconclusive and D2 ag-3 12%.
For O=C(CN1CCN(C(=O)c2ccco2)CC1)Nc1cc(S(=O)(=O)N2CCCC2)ccc1Cl the results were D2 ag-1 1 and D2 PAM-2 2.
For Nc1c(C(=O)CSc2n[nH]c(-c3ccccc3)n2)c(=O)[nH]c(=O)n1C1CC1 the results were D2 PAM-1 -27, D2 ag-1 inconclusive, D2 PAM-2 10, D2 ag-2 66*, D2 antagonist -8, D3 ag 3% and D2 ag-3 15%.
`CS(=O)(=O)c1ccccc1C(=O)N1CCN(Cc2ccccc2)CC1` gave D2 ag-1 4, D2 PAM-2 -1, D3 ag -19% and D2 ag-3 26%.
Screening CCCNC(=O)C(Cc1ccc(Br)cc1)NC(=O)c1ccc(C#N)cc1 (stereo unspecified) returned D2 PAM-1 -1, D2 ag-1 -2, D2 PAM-2 -1, D2 ag-2 0, D2 antagonist 19, D3 ag -8% and D2 ag-3 -4%.
Screening Cc1cccc(Nc2nc(N)nc(CN3CCN(c4ccccc4)CC3)n2)c1 returned D2 PAM-1 -28, D2 ag-1 inconclusive, D2 PAM-2 inconclusive, D2 ag-2 71*, D2 antagonist 51*, D3 ag 28% and D2 ag-3 inconclusive.
`CCN1CCN(c2ccc(S(=O)(=O)N3CCOCC3)cc2NC(=O)C(C)Oc2ccc(F)cc2)CC1` (stereo unspecified) gave D2 PAM-1 8, D2 ag-1 4, D2 PAM-2 -7, D2 ag-2 0, D2 antagonist 1, D3 ag -11% and D2 ag-3 -2%.
`O=C(CN1CCN(c2ncccn2)CC1)NCc1ccccc1` gave D2 PAM-1 -17, D2 ag-1 9, D2 PAM-2 -3, D2 ag-2 50*, D2 antagonist 8, D3 ag 21% and D2 ag-3 16%.
For CCOc1ccc(NC(=O)CCC(=O)c2ccc(F)cc2)cc1 the results were D2 ag-1 -1 and D2 PAM-2 -6.
For CC(=O)N1CCc2cc(C(=O)CN3CCN(c4ccccc4F)CC3)ccc21 the results were D2 PAM-1 11, D2 ag-1 -4, D2 PAM-2 -9, D2 ag-2 0 and D2 antagonist -5.
For Cn1c(CC(=O)NCCO)c(Sc2ccccc2)c2ccccc21 the results were D2 PAM-1 -23, D2 ag-1 -5, D2 PAM-2 -4, D2 ag-2 50*, D2 antagonist -4, D3 ag -5% and D2 ag-3 -2%.
For Cc1ccc(C(O)c2ncc(-c3ccccc3Cl)[nH]2)cc1 (stereo unspecified) the results were D2 ag-1 5 and D2 PAM-2 -8.
`Cn1c(=O)cc(SCC(=O)NCCCN2CCN(c3ccc(F)cc3)CC2)c2ccccc21` gave D2 PAM-1 -26, D2 ag-1 2, D2 PAM-2 -34, D2 ag-2 33*, D2 antagonist 91*, D3 ag -5% and D2 ag-3 9%.
CC(O)C(C(=O)OCc1ccc([N+](=O)[O-])cc1)N1C(=O)c2ccccc2C1=O (stereo unspecified) was read as D2 PAM-1 8, D2 ag-1 2, D2 PAM-2 -4, D2 ag-2 0 and D2 antagonist -5.
For Cc1cc(NC(=O)CCC(=O)N(Cc2ccc(F)cc2)C(C(=O)NC2CCCC2)c2ccco2)no1 (stereo unspecified) the results were D2 PAM-1 8, D2 ag-1 3, D2 PAM-2 1, D2 ag-2 -1 and D2 antagonist 30.
`Cc1cc(C(=O)COC(=O)c2ccc[nH]c2=O)c(C)n1C` gave D2 PAM-1 2, D2 ag-1 -1, D2 PAM-2 19, D2 ag-2 1 and D2 antagonist -15.
`CCN(CC)S(=O)(=O)c1ccc(C)c(NC(=O)CNCc2ccccc2OC)c1` gave D2 PAM-1 -32, D2 ag-1 inconclusive, D2 PAM-2 1, D2 ag-2 82*, D2 antagonist 96*, D3 ag inconclusive and D2 ag-3 inconclusive.
